Results published in PubChem BioAssay (EPA / NIEHS).
The source made the active and inactive calls. Rule for the calls: active = hit-call score of the fitted dose curve at least 0.9, where 1 is the maximum; inactive = score below 0.9.

Assays:
[1] = APR_HepG2_CellCycleArrest_24hr: Apredica 24-hour HepG2 Assay for Cell Cycle Arrest (AID 2282905); details: imaging, actives raise or lower the signal;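 note: cell cycle arrest scored as ratio of 2N to 4N nuclear DNA content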
Outline: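 Compounds (0.39 to 200 uM, final DMSO 0.5% v/v) are applied to HepG2 cells for 24 hours; cells are then fixed, permeabilized and nuclei labeled with Hoechst 33342. Automated imaging measures DNA content, and activity is fitted in both directions against DMSO.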

[2] = APR_HepG2_NuclearSize_24hr: Apredica 24-hour HepG2 Assay for Nuclear Size (AID 2282907); details: high-content imaging, actives raise or lower the signal
Outline: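 Nuclear size is measured by fluorescence high-content imaging of Hoechst-labelled HepG2 nuclei after 24 hr of treatment (0.39–200 uM, 0.5% DMSO). Cells are fixed in 3.7% formaldehyde before staining, and DMSO serves as the baseline for bidirectional curve fitting.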

[3] = APR_HepG2_CellLoss_24hr: Apredica 24-hour HepG2 Assay for Cell Loss (AID 2282908); details: high-content imaging;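 for AC50: fit in both directions so a hit may be cell loss or gain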
Outline: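 Nuclear count serves as the viability measure: treated cells are fixed, permeabilized and labelled with Hoechst 33342, and six images per well are analysed to identify valid nuclei. Doses span 0.39–200 uM, and activity in either direction is scored against DMSO.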

[4] = APR_HepG2_MicrotubuleCSK_24hr: Apredica 24-hour HepG2 Assay for Microtubule CSK Stabilty (AID 2282909); details: HepG2 microtubule cytoskeleton imaging, actives raise or lower the signal
Outline: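 Compounds were applied to HepG2 cells for 24 hours across 0.39–200 uM in duplicate, with final DMSO at 0.5% v/v. Fixed, permeabilized cells were labeled for alpha-tubulin and nuclei, and tubulin fluorescence was quantified by imaging, fitted bidirectionally against DMSO.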

[5] = APR_HepG2_MitoticArrest_24hr: Apredica 24-hour HepG2 Assay for Mitotic Arrest (AID 2282910); details: high-content imaging, actives raise or lower the signal
Outline: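 High-content imaging of fixed HepG2 cells labeled with Hoechst 33342 and anti-phospho-histone H3, after 24 h treatment. Ten concentrations 0.39 to 200 uM in duplicate, final DMSO 0.5%; changes fitted both directions relative to DMSO.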

[6] = APR_HepG2_MitoMembPot_24hr: Apredica 24-hour HepG2 Assay for Mitochondrial Membrane Potential (AID 2282911); details: imaging, actives raise or lower the signal
Outline: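 Cells are dosed for 24 hr across 0.39 to 200 uM with solvent held at 0.5% DMSO. They are then stained with 250 nM MitoTracker Red CMXRos for 30 min, fixed in 3.7% formaldehyde and imaged.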

[7] = APR_HepG2_MitoMass_24hr: Apredica 24-hour HepG2 Assay for Mitochondrial Mass (AID 2282912); details: high-content imaging, actives raise or lower the signal
Outline: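 After 24 hr of treatment at 0.39 to 200 uM, HepG2 cells take up 250 nM MitoTracker Red CMXRos for 30 min and are then fixed with 3.7% formaldehyde. Per-well images are quantified, and any change in either direction is scored against solvent.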

[8] = APR_HepG2_CellCycleArrest_72hr: Apredica 72-hour HepG2 Assay for Cell Cycle Arrest (AID 2282914); details: high-content imaging, actives raise or lower the signal
Outline: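 Read-out is Hoechst-stained nuclear DNA content measured by automated fluorescence imaging (20x, six images per well), fitted in both directions relative to DMSO. Human HepG2 liver cells received 0.39–200 uM compound for 72 hr at 0.5% v/v DMSO.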

[9] = APR_HepG2_CellLoss_72hr: Apredica 72-hour HepG2 Assay for Cell Loss (AID 2282915); details: high-content imaging
Outline: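 Cell number comes from Hoechst 33342-labelled nuclei, imaged at 20x after 3.7% formaldehyde fixation. Dosing was 0.39–200 uM, ten concentrations in duplicate, 0.5% DMSO final, for 72 h. Bidirectional fit relative to DMSO baseline.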

[10] = APR_HepG2_MitoMembPot_72hr: Apredica 72-hour HepG2 Assay for Mitochondrial Membrane Potential (AID 2282917); details: imaging, actives raise or lower the signal
Outline: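 Membrane potential read by MitoTracker Red CMXRos (250 nM, 30 min, pre-fixation) fluorescence imaging of HepG2 after 72 hr exposure. Ten concentrations, 0.39–200 uM, duplicate wells, 0.5% DMSO; fitted in both directions against DMSO baseline.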

[11] = APR_HepG2_MitoticArrest_72hr: Apredica 72-hour HepG2 Assay for Mitotic Arrest (AID 2282918); details: high-content imaging, actives raise or lower the signal
Outline: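 Read-out is phospho-histone H3 immunofluorescence with Hoechst nuclear segmentation, imaged at 20x. Human HepG2 liver cells received ten concentrations (0.39–200 uM, final DMSO 0.5% v/v) for 72 hr before fixation. Gain or loss of signal was fitted relative to DMSO.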

[12] = APR_HepG2_MicrotubuleCSK_72hr: Apredica 72-hour HepG2 Assay for Microtubule CSK Stabilty (AID 2282919); details: HepG2 microtubule cytoskeleton, high-content imaging, actives raise or lower the signal
Outline: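 High-content imaging of alpha-tubulin staining in fixed HepG2 cells after 72 hr treatment with ten concentrations from 0.39 to 200 uM (0.5% DMSO). Fitting was bidirectional against DMSO; taxol served as positive control.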

[13] = APR_HepG2_P-H2AX_24hr: Apredica 24-hour HepG2 Assay for H2AX Phosphorylation (AID 2282920); details: high-content imaging, actives raise or lower the signal
Outline: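 HepG2, 24 hr, cpd 0.39–200 uM (10 conc, duplicate), DMSO 0.5% v/v final. Fix 3.7% formaldehyde, Triton X-100 permeabilize, anti-phospho-H2A.x 1:200 + Hoechst 2 ug/mL. Imaged, bidirectional fit vs DMSO.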

[14] = APR_HepG2_StressKinase_72hr: Apredica 72-hour HepG2 Assay for Stress Kinase (AID 2282921); details: HepG2 stress kinase (phospho-c-Jun) imaging, actives raise or lower the signal
Outline: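 After a 72 h compound treatment spanning 0.39 to 200 uM, formaldehyde-fixed cells are labelled for phosphorylated c-Jun and nuclei, imaged by automated fluorescence microscopy, and activity is fitted in both directions relative to DMSO controls.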

[15] = APR_HepG2_StressKinase_24hr: Apredica 24-hour HepG2 Assay for Stress Kinase (AID 2282922); details: HepG2 stress kinase (phospho-c-Jun) imaging, actives raise or lower the signal
Outline: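 High-content imaging of phospho-c-Jun immunofluorescence in fixed, permeabilized HepG2 cells after 24 h dosing. Ten concentrations, 0.39 to 200 uM, run in duplicate at 0.5% v/v DMSO; gain or loss of signal versus DMSO.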

[16] = APR_HepG2_MitoMass_72hr: Apredica 72-hour HepG2 Assay for Mitochondrial Mass (AID 2282924); details: high-content imaging, actives raise or lower the signal;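 note: MitoTracker Red CMXRos stain intensity per cell imaged as mitochondrial mass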
Outline: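 Readout is imaged MitoTracker Red (250 nM, 30 min, pre-fixation) signal, fitted bidirectionally against DMSO baseline. Human HepG2 liver cells received compound 0.39–200 uM in duplicate for 72 hr, final DMSO 0.5%.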

[17] = APR_HepG2_NuclearSize_72hr: Apredica 72-hour HepG2 Assay for Nuclear Size (AID 2282925); details: high-content imaging, actives raise or lower the signal
Outline: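 Nuclear size was read by high-content imaging of Hoechst 33342 stain after formaldehyde fixation. Compounds ran 72 h on HepG2 at 0.39 to 200 uM, with final DMSO 0.5% v/v. Curves fitted both directions relative to DMSO control.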

[18] = APR_HepG2_P-H2AX_72hr: Apredica 72-hour HepG2 Assay for H2AX Phosphorylation (AID 2282916); details: imaging, actives raise or lower the signal;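 note: phospho-histone H2A.x immunostain intensity per cell marking DNA damage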
Outline: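 Human hepatoma HepG2 cells are dosed across ten concentrations (0.39 to 200 uM, 0.5% v/v DMSO) and incubated 72 hr. Phospho-histone H2A.x is then detected by antibody staining alongside c-Jun and Hoechst, and quantified by automated fluorescence imaging.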

[19] = APR_HepG2_p53Act_24hr: Apredica 24-hour HepG2 Assay for p53 Activation (AID 2282913); details: high-content imaging, actives raise or lower the signal;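 note: p53 protein immunofluorescence averaged per cell in HepG2 with Hoechst nuclei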
Outline: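 Human HepG2 liver cells; 24 hr cpd treatment, 0.39–200 uM, 0.5% DMSO final. Fixed in 3.7% formaldehyde, permeabilized with 0.5% Triton X-100, stained with anti-p53/Cy5 plus Hoechst 33342. Six images per well at 20x; gain or loss vs DMSO.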

Measured: AC50

CCN(CC)CCOc1ccc(C(=C(Cl)c2ccccc2)c2ccccc2)cc1
inactive: [1] | [10] | [14] | [15] | [17]
active: [2] 15.7 µM | [3] 48 µM | [4] 81.2 µM | [5] 10.8 µM | [6] 0.0258 µM | [7] 155 µM | [8] 26.5 µM | [9] 13.7 µM | [11] 11.4 µM | [12] 61.2 µM | [13] 10.5 µM | [16] 77.9 µM

C/C=C/C=C/C(=O)O
active: [8] 71.5 µM | [9] 83.7 µM | [18] 93 µM | [11] 98.2 µM | [16] 47.5 µM | [17] 60.7 µM
not listed: [19]
inactive: all other assays above

CC1(C)C(=O)NC(=O)N1CO
active: [3] 108 µM | [9] 120 µM | [16] 100 µM
not listed: [6]
inactive: all other assays above

COC(=O)CCC(=O)OC
not listed: [18]
inactive: all other assays above

CCCCOC(=O)CCCCC(=O)OCCCC
not listed: [18] | [19]
inactive: all other assays above

O=C(O)CN(CC(=O)O)CC(=O)O
not listed: [6]
inactive: all other assays above

COC(=O)CCCC(=O)OC
not listed: [6]
inactive: all other assays above
